Shown are actives, neighbours in structure and some others; about 1.2% of the full set was active somewhere.
RGS7-Gao – human RGS7-Galphao interaction regulation | Multiplexed bead flow cytometry, RGS7-Galphao binding; actives lie on both sides | binding response (% of control), % at 10 µM | hit rate 0.35% among 220,000 | P09471; in the data active = binding response below about 49% or above about 150%; inconclusive = no clear call, values can overlap the other calls; inactive = in between;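 note: fluorescent Galphao held in activated GDP-AlF4 state binding bead-coupled RGS7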
Target sequence (P09471 whole entry, looked up): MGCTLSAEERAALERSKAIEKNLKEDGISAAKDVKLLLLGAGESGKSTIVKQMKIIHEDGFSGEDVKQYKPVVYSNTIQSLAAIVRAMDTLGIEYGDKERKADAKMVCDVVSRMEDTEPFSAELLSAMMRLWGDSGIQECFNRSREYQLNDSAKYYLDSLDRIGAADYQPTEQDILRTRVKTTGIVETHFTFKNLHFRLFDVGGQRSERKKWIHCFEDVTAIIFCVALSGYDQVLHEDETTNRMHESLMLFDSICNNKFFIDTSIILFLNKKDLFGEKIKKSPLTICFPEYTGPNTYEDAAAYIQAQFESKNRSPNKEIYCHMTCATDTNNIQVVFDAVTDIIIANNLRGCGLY
GSH bead fluor – compound fluoresces at 488/530 nm on GSH beads; GSH beads flow cytometry, compound fluorescence 488/530 nm; active compounds read high; fluorescence (KMESF) at 10 µM; hit rate 0.25% among 190,000; AID 1776; in the data active = fluorescence above about 89;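 note: glutathione beads carrying GST-tagged Bcl family fusion proteins plus one bare bead set; values are compound well signal with DMSO vehicle wells as background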
RGS4-Gao reg – modulates binding of RGS4 to human Galphao. P09471. Multiplexed bead flow cytometry; actives lie on both sides. binding response (% of control), % at 10 µM. hit rate 0.33% among 220,000; in the data active = binding response below about 49% or above about 150%; inactive = in between;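 note: fluorescent Galphao activated with aluminum fluoride binding bead-coupled RGS4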
RGS8-Gao reg – human RGS8-Galphao interaction regulation. P09471. multiplexed bead flow cytometry, RGS8-Galphao binding; actives lie on both sides. response (percent of control binding), % at 10 µM. hit rate 0.34% among 220,000. AID 1423; in the data active = response below about 60% or above about 140%; inactive = in between;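 note: Galphao activated as the GDP aluminium fluoride complex binding bead-coupled RGS8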
RGS16-Gao – modulates binding between human RGS16 and Galphao; hit rate 0.38% among 220,000; O15492+P09471; bead-based flow cytometry RGS16-Galphao binding, fluorescence; actives lie on both sides; AID 1441; binding response (% of control), % at 10 µM;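 note: Galphao activated by GDP with aluminum fluoride before binding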
Avidin fluor – avidin bead compound fluorescence profile | Avidin beads, compound fluorescence 488/530 nm, flow cytometry; active compounds read high | fluorescence (KMESF) at 10 µM | hit rate 0.38% among 220,000; in the data active = fluorescence above about 47
RGS4-Gao HTS – RGS4-Galphao interaction regulator (human). shares compounds with RGS16-Gao. multiplexed bead flow cytometry, RGS–Galpha-o binding. RGS4–Galpha-o binding response, % at 10 µM. hit rate 99% among 1,600;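 note: fluorescently labeled Galpha-o bound to GDP with aluminium fluoride binding biotinylated RGS beads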
Biotin-avidin – biotin-avidin bead binding disruption counter-screen | streptavidin beads, fluorescein-biotin binding, flow cytometry | 1,700 tested, under 10 active | shares compounds with RGS16-Gao | AID 1783 | inhibition, % at 10 µM;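 active = inhibition above 50%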;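 note: median green fluorescence of gated singlet beads compared with DMSO control wells; 0% = DMSO wells and 100% = complete loss of bead fluorescence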
RGS8-Gao single – confirmation of regulators of human RGS8-Galphao interaction; shares compounds with RGS16-Gao; hit rate 3% among 1,700; binding response (% of control), % at 10 µM; bead-based flow cytometry RGS8-Galphao binding, fluorescence; actives lie on both sides; in the data active = binding response below about 72% or above about 130%; inactive = in between;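 note: Galphao activated as GDP AlF4 complex before binding bead RGS8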
RGS7-Gao single – RGS7-Galphao interaction regulation, single point confirmation. hit rate 7.8% among 1,700. shares compounds with RGS16-Gao. response (percent of control binding), % at 10 µM. AID 1837. bead-based flow cytometry RGS7-Galphao binding; actives lie on both sides; in the data active = response below about 75% or above about 130%; inactive = in between;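 note: fluorescent Galphao activated with GDP and aluminum fluoride binding bead-coupled RGS7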
RGS16-Gao conf – confirmation of regulators of human RGS16-Galphao interaction; shares compounds with RGS16-Gao; bead-based flow cytometry, RGS16-Galphao binding; actives lie on both sides; response (% of control binding), % at 10 µM; hit rate 4% among 1,700; AID 1838; in the data active = response below about 74% or above about 130%; inactive = in between;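 note: Galphao activated as the GDP aluminium fluoride complex binding bead-coupled RGS16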
RGS4-Gao confirm – confirmation of regulators of human RGS4-Galphao interaction | binding response (% of control), % at 10 µM | shares compounds with RGS16-Gao | AID 1840 | RGS4-Galphao binding, multiplexed bead flow cytometry; actives lie on both sides | hit rate 4% among 1,700; in the data active = binding response below about 74% or above about 130%; inactive = in between
RGS19-Gao conf – RGS19-Galphao interaction regulation, single point confirmation | shares compounds with RGS16-Gao | bead-based flow cytometry RGS19-Galphao binding; actives lie on both sides | response (percent of control binding), % at 10 µM | hit rate 5% among 1,700 | AID 1841; in the data active = response below about 50% or above about 160%; inactive = in between;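 note: 100% = no compound control and 0% = blank background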
Target sequence (P09471 whole entry, looked up): as above
Target sequence (P49795 whole entry, looked up): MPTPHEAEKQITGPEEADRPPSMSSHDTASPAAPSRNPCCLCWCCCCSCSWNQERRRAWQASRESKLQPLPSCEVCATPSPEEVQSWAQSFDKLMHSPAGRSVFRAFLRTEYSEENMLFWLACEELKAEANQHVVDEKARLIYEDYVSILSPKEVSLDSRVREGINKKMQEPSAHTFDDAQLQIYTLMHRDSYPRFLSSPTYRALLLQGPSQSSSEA
Active calls of the source: *; ? = inconclusive; · = no result shown; [ ] = dose if it differs, or a comment. Unless noted, the rule behind the calls is not given here.

SMILES	RGS7-Gao	GSH bead fluor	RGS4-Gao reg	RGS8-Gao reg	RGS16-Gao	Avidin fluor	RGS4-Gao HTS	Biotin-avidin	RGS8-Gao single	RGS7-Gao single	RGS16-Gao conf	RGS4-Gao confirm	RGS19-Gao conf
CC(C)CCNC(=O)NC(=O)COC(=O)c1cc(S(=O)(=O)N2CCOCC2)ccc1N1CCCCC1	13*	30	25*	12*	16*	0	·	0	96	81	96	90	71
O=C(Nc1ccc2oc(=O)ccc2c1)c1ccc(-c2cccc(Cl)c2)o1	?	·	91	99	90	13	·	·	·	·	·	·	·
COC(=O)CCC(=O)NNC(=O)c1ccc(Cl)cc1Cl	175*[activator]	42	104	84	32	113*	104*	·	·	·	·	·	·
O=C(CCNC(=O)c1ccco1)NCc1ccccc1	·	43	·	·	·	·	·	0	103	106	106	106	98
CCCCCCOc1ccc(N2C(=O)CC(N3CCN(CCN=CC4C(=O)CC(C)(C)CC4=O)CC3)C2=O)cc1 (configuration not stated)	158*[activator]	14	121	97	103	85*	121*	-2	99	97	98	98	94
CC(Sc1ncnc2ccccc12)C(=O)Nc1ccc2c(c1)OCO2 (configuration not stated)	·	15	·	·	·	·	·	1	103	92	106	97	103
CN=c1scc(C)n1/N=C/c1ccc(O)c(O)c1O	53	8	64	48*	30	6	64*	-2	71*	57*	64*	77	29*
COc1ccc(CCNC(=O)COC(=O)C23CC4CC(CC(Br)(C4)C2)C3)cc1	87	7	91	76	14*	8	91*	1	104	104	107	104	102
CC1CCCC(NC(=O)COC(=O)Cc2cn3ccsc3n2)C1C (configuration not stated)	-19*	8	-58*	3.7*	-64*	·	·	-1	103	99	107	100	99
CC(C)C(=O)N(Cc1ccccc1)c1ccccn1	208*[activator]	38	251*[activator]	113	244*[activator]	116*	·	-2	102	98	100	100	100
CN=c1scc(-c2cccs2)n1/N=C/c1ccc(O)c(O)c1O	93	12	90	87	83	4	·	·	·	·	·	·	·
CC(OC(=O)C1CC1)C(=O)Nc1cc(C(F)(F)F)ccc1Cl (configuration not stated)	97	12	100	100	101	11	·	·	·	·	·	·	·
Cc1ccc(C2=N/C(=C/N3CCOCC3)C(=O)O2)cc1	93	30	92	86	53	9	·	·	·	·	·	·	·
C=CCNC(=S)NCc1cccnc1	112	5	112	128	276*[activator]	14	112*	1	102	102	104	104	91
CCCCNC(=O)NC1CCCC1	102	7	101	101	102	4	·	·	·	·	·	·	·
Cc1ccc(-n2nnnc2C(=Cc2ccc(N(C)C)cc2)c2nnnn2-c2ccc(C)cc2)cc1	18*	17	23*	14*	11*	·	·	1	113	100	118	102	91
O=[N+]([O-])c1cc2c(cc1/C=N/n1c(-c3ccccc3)n[nH]c1=S)OCO2	106	47	102	97	102	8	·	·	·	·	·	·	·
O=C(c1ccc(OC2CCN(Cc3ccccn3)CC2)cc1)N1CCCCO1	100	13	97	102	101	5	·	·	·	·	·	·	·
CC(=O)c1sc2nsc(SCCN3CCCC3)c2c1N	?	·	99	97	100	6	·	·	·	·	·	·	·
Cc1cc(NC(=O)CSc2nc(-c3ccccc3)cs2)no1	·	40	·	·	·	·	·	-1	98	100	97	99	118
C=CCn1c(C(CCCC)CC(C)O)n[nH]c1=S (configuration not stated)	85	9	84	67	-9.0*	5	84*	0	91	88	87	90	55
CN(C)C(=S)Nc1ccc2c(c1)OCO2	95	10	97	94	95	9	·	·	·	·	·	·	·
Nc1cccc(S(=O)(=O)NC2=NCCC2)c1	114	66	119	149*[activator]	393	10	119*	·	·	·	·	·	·
COc1ccc(NC(=O)CSc2ccc(F)cc2)cc1S(=O)(=O)N1CCCCC1	106	8	104	103	102	3	·	·	·	·	·	·	·
O=C(CSc1nnc(CCCO)n1-c1ccccc1)NCCc1ccccc1	16*	28	22*	8.7*	0.4*	-1	·	-1	108	107	109	103	118
SMILES	RGS7-Gao	GSH bead fluor	RGS4-Gao reg	RGS8-Gao reg	RGS16-Gao	Avidin fluor	RGS4-Gao HTS	Biotin-avidin	RGS8-Gao single	RGS7-Gao single	RGS16-Gao conf	RGS4-Gao confirm	RGS19-Gao conf
CCOC(=O)C1CCN(C(=O)CSc2ccc(Cl)cc2)CC1	55	15	49*	49*	8.3*	2	·	0	106	103	105	105	100
Cc1ccc(S(=O)(=O)N2CCN(c3ccccn3)CC2)cc1	?	·	98	96	97	5	·	·	·	·	·	·	·
COc1ccc(C2CC(c3ccccc3)=NN2C(=S)Nc2ccccc2)cc1 (configuration not stated)	109	9	104	102	104	25	·	·	·	·	·	·	·
Cc1nonc1CC(=O)N1CCCC(C(=O)c2ccc(Cl)cc2)C1 (configuration not stated)	101	10	99	101	104	4	·	·	·	·	·	·	·
CCc1cc2c(=O)c(-c3cnn(-c4ccccc4)c3)c(C)oc2cc1OCC(=O)Nc1cccc(C)c1	109	5	109	129	257*[activator]	14	109*	-1	104	94	107	102	134
Cc1ccc(Cl)cc1NC(=O)c1cc2ccccc2cc1O	?	·	86	94	89	3	·	·	·	·	·	·	·
CCOC(=O)C(NCCCO)c1ccccc1 (configuration not stated)	·	43	·	·	·	·	·	2	109	89	109	97	55

Compound activity from PubChem.
